Source: PubChem
D1 agonist = agonists of human D1 dopamine receptor; P21728; 1% of 360,000 active; HEK293 T-REx D1 cells, calcium flux, agonist mode; activation, % at 2 µM; note: 0% is about no effect
Target sequence (P21728 whole entry, looked up): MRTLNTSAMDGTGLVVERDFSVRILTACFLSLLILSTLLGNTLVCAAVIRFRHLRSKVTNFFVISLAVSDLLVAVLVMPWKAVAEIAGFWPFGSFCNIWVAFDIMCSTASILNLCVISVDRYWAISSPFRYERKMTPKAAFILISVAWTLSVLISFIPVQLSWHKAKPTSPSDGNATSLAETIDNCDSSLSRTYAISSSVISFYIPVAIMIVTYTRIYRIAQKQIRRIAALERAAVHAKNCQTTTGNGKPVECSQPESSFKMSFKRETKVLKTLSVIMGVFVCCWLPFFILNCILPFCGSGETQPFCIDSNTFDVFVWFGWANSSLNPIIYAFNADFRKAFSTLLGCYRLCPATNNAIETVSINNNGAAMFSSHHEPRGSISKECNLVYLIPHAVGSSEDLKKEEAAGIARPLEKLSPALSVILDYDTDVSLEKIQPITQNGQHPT
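Inducible HEK293 T-REx D1 cells, force-coupled to calcium signalling, were plated at 4000 cells/well with tetracycline and held overnight at 30 C. After no-wash calcium dye loading, compound-evoked calcium rise over 180 s flagged agonists.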
D1 PAM = enhances dopamine response at the human D1 receptor; potentiation, % at 10 µM; 0.036% of 360,000 active; AID 504651; P21728; HEK293 TREx D1 cells, calcium flux, dopamine EC20 potentiation; in the data active = potentiation above about 30%; note: 0% is about no effect
TRHR agonist = TRH receptor (human) agonism. 0.18% of 360,000 active. activation, % at 2 µM. P34981. TRHR cells, calcium flux fluo-8, FDSS agonist mode; note: 0% is about no effect
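Fluo-8-loaded TRHR cells; 10 s baseline, compound added, kinetic Ca2+ fluorescence read 1/s, agonist mode.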
TRHR enhancer = allosteric enhancers of human TRH receptor; P34981; TRHR cells, fluo-8 calcium fluorescence, EC20 TRH enhancement; enhancement, % at 2 µM; 0.66% of 360,000 active; in the data active = enhancement above about 30%; note: 0% is about no effect
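Enhancer read-out: after compound pinning and an initial kinetic agonist-mode read, an EC20 of TRH (10 nM final) was injected and fluo-8 calcium signal (Ex 480/Em 530) followed at 1 s/cycle for 100 cycles in TRHR-expressing cells.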
D1 antagonist = antagonists of human D1 dopamine receptor | P21728 | HEK293 TREx D1 cells, calcium flux, dopamine EC80; stronger effect = lower value | activity change, negative = inhibition, % at 10 µM | 3.2% of 360,000 active | AID 504652; in the data active = activity change below about -30%; note: % is set by controls: 0 for no effect and ±100 for the full control effect
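Tetracycline-induced HEK293 Trex D1 cells, force-coupled to calcium, dye-loaded; compounds added and read 180 s, then EC80 dopamine added and calcium flux tracked kinetically another 180 s.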
* marks the source's active call; other numbers are inactive results. Hits are enriched below; roughly 4.7% of the tested compounds scored in any of these assays. Cut-off read from the data, not from the text of the source, unless noted: active = activation above about 30%; inactive = the rest.

`CCN1C(=NCc2ccco2)N[C@@H](c2cccc(F)c2)C(C(=O)OC)=C1C` gave D1 agonist 6.4, D1 PAM -3.3, TRHR agonist 1.1, TRHR enhancer 4.9 and D1 antagonist -7.8.
For Cc1cccc(C)c1NC(=O)CCS(=O)(=O)c1ccc2c(c1)n(C)c(=O)c(=O)n2C the results were D1 agonist 3.4, D1 PAM -4.5, TRHR agonist 1.5, TRHR enhancer -6.4 and D1 antagonist -36.3*.
Screening c1ccc2cc(CNCc3cccc4ccccc34)ccc2c1 returned D1 agonist 6.9, D1 PAM -1.1, TRHR agonist 0.6, TRHR enhancer 8.9 and D1 antagonist 15.0.
`COc1cccc(N2CC(C(=O)Nc3ccc(C(=O)OC(C)C)cc3)CC2=O)c1` (centres undefined) gave D1 agonist 17.1, D1 PAM -7.5, TRHR agonist -0.6, TRHR enhancer -0.6 and D1 antagonist -30.2*.
`CCCSc1ncc(Cl)c(C(=O)Nc2sc3c(c2C(=O)OC)CCCC3)n1` gave D1 agonist 1.6, D1 PAM -0.6, TRHR agonist 0.5, TRHR enhancer 5.4 and D1 antagonist 1.0.
`CC(C)CCNCC(O)CON=C1c2ccccc2-c2ccccc21` (centres undefined) gave D1 agonist 49.6*, D1 PAM 3.9, TRHR agonist -0.6, TRHR enhancer 4.6 and D1 antagonist 8.1.
`O=C(COC(=O)c1cc2c(s1)CCCC2)Nc1ccc(Cl)cn1` gave D1 agonist 2.7, D1 PAM -4.8, TRHR agonist -1.3, TRHR enhancer -2.4 and D1 antagonist 4.8.
`CCOc1ccc(C(=O)NCc2nc3cccnc3n2Cc2cccc(OC)c2)cc1` gave D1 agonist -0.9, D1 PAM -3.1, TRHR agonist -0.2, TRHR enhancer -2.7 and D1 antagonist 7.8.
For CCC(C)c1ccc(NC(=O)COC(=O)CCNC(=O)c2ccco2)cc1 (centres undefined) the results were D1 agonist 3.8, D1 PAM -1.5, TRHR agonist -0.4, TRHR enhancer 4.4 and D1 antagonist -17.2.
`COc1ccccc1CN(C(=O)c1cnccn1)C(C(=O)NC1CCCCC1)c1cc(OC)c(OC)c(OC)c1` (centres undefined) gave D1 agonist 1.3, D1 PAM -4.1, TRHR agonist 0.0, TRHR enhancer -1.2 and D1 antagonist 6.3.
Screening O=C(Nc1ccc(F)c(Cl)c1)Nc1ccc(Cl)cn1 returned D1 agonist 0.3, D1 PAM -1.4, TRHR agonist 0.6, TRHR enhancer 4.7 and D1 antagonist 5.3.
`CCN1CCN(C(=O)c2ccc3c(c2)N(Cc2ccccc2F)C(=O)c2ccccc2S3=O)CC1` (centres undefined) gave D1 agonist 1.9, D1 PAM -1.1, TRHR agonist 0.1, TRHR enhancer 3.3 and D1 antagonist -3.6.
`CCc1ccc(NS(=O)(=O)c2cc(-c3cnc(C4CC4)o3)ccc2C)cc1` gave D1 agonist 3.1, D1 PAM 1.1, TRHR agonist -1.4, TRHR enhancer 4.6 and D1 antagonist 2.5.
Cc1cc(Cl)ccc1NC(=O)COC(=O)CCNS(=O)(=O)c1ccccc1 was read as D1 agonist 8.5, D1 PAM -1.9, TRHR agonist -0.4, TRHR enhancer 13.0 and D1 antagonist 11.0.
O=[S+]([O-])(c1ccc2c(c1)OCCO2)N1CCN([S+](=O)([O-])c2cc(Cl)ccc2F)CC1 was read as D1 agonist 1.5, D1 PAM 16.7, TRHR agonist 2.2, TRHR enhancer -3.9 and D1 antagonist -11.9.
For COc1ccc(CNC(=O)c2cnc3sc(N4CCCC4)nn3c2=O)c(OC)c1 the results were D1 agonist 0.9, D1 PAM 1.1, TRHR agonist -0.1, TRHR enhancer 0.2 and D1 antagonist -1.4.
`Cc1ccc(/C=C/C(=O)OCC(=O)Nc2ccccc2Sc2ccccc2)cc1` gave D1 agonist 32.5*, D1 PAM -3.0, TRHR agonist 2.4, TRHR enhancer -14.2 and D1 antagonist -10.5.
COc1cccc(C(=O)NC2CCN(CC(=O)Nc3nccs3)CC2)c1 was read as D1 agonist 1.7, D1 PAM -1.9, TRHR agonist 0.1, TRHR enhancer 3.0 and D1 antagonist -32.9*.
For CCN(c1ccccc1)S(=O)(=O)c1ccc(OCc2c(C)noc2C)cc1 the results were D1 agonist 16.1, D1 PAM -6.7, TRHR agonist 0.8, TRHR enhancer -1.3 and D1 antagonist -31.9*.
Screening Cc1ccnc(NC(=O)C2CCN(S(=O)(=O)c3ccc(Cl)c(C(F)(F)F)c3)CC2)c1 returned D1 agonist 1.3, D1 PAM -3.5, TRHR agonist 0.3, TRHR enhancer -11.6 and D1 antagonist -0.2.
CCOc1ccc(CCNC(=O)Cn2nc(CC)n3c(cc4ccccc43)c2=O)cc1 was read as D1 agonist 0.9, D1 PAM -3.7, TRHR agonist 0.0, TRHR enhancer 2.7 and D1 antagonist -43.0*.
COc1ccc(C2CC(c3ccc(Cl)cc3)=NN2C(C)=O)cc1 (centres undefined) was read as D1 agonist 3.2, D1 PAM -3.6, TRHR agonist -0.1, TRHR enhancer 5.5 and D1 antagonist -10.7.
For Cc1cc(C)c(S(=O)(=O)c2ccc(C(C)(C)C)cc2)c(Cl)n1 the results were D1 agonist 34.0*, D1 PAM -6.7, TRHR agonist 0.0, TRHR enhancer 9.4 and D1 antagonist -26.7.
For O=S(=O)(NCC(c1ccco1)N1CCN(c2ccccc2)CC1)c1ccccc1 (centres undefined) the results were D1 agonist -4.0, D1 PAM -0.1, TRHR agonist -0.2 and TRHR enhancer -2.8.
`CCOC(=O)N1CCN(C(=O)c2c[nH]c3ccc(S(=O)(=O)N(C)c4ccccc4C)cc3c2=O)CC1` gave D1 agonist 2.0, D1 PAM -9.9, TRHR agonist 0.8, TRHR enhancer -1.5 and D1 antagonist -33.9*.
Cc1ccsc1CN(C(=O)c1ccccc1)C1CCS(=O)(=O)C1 (centres undefined) was read as D1 agonist 2.0, D1 PAM -0.1, TRHR agonist 0.0, TRHR enhancer -1.3 and D1 antagonist 3.7.
O=C(COc1cccc(C(F)(F)F)c1)Nc1cccnc1 was read as D1 agonist 2.4, D1 PAM 0.5, TRHR agonist 0.2, TRHR enhancer -4.2 and D1 antagonist -31.5*.
`CCN(CC)CCn1c(SCC(=O)Nc2ccc3c(c2)CCC3)nc2ccccc2c1=O` gave D1 agonist 1.5, D1 PAM -3.7, TRHR agonist -0.3, TRHR enhancer -3.9 and D1 antagonist -31.8*.
COc1ccc2cc3c(N)c(C(=O)NCc4ccco4)sc3nc2c1 was read as D1 agonist 4.3, D1 PAM 5.2, TRHR agonist 1.2, TRHR enhancer 50.7* and D1 antagonist -4.7.
`CC(Oc1ccccc1Cl)C(=O)Nc1ccc(S(=O)(=O)N2CCCC2)cc1` (centres undefined) gave D1 agonist 24.9, D1 PAM 3.8, TRHR agonist -1.0, TRHR enhancer 34.5* and D1 antagonist 13.3.
For CCC(C)(C)n1nnnc1C(C(C)C)N(Cc1cccnc1)Cc1ccco1 (centres undefined) the results were D1 agonist -0.7, D1 PAM 2.5, TRHR agonist -0.4, TRHR enhancer 20.9 and D1 antagonist -44.4*.
